The values below come from PubChem BioAssay AID602350 (Broad Institute, 2012).

Entries with a potency or affinity are not part of this list. Calls of active or inactive are those of the source.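 Rule for the calls: active = absorbance falls by 30% or more versus neutral controls, with a potency fitted within twice the top valid dose; inconclusive = no clear call, values can overlap the other calls; inactive = change opposite to expected direction, plus the rest.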

Sequence of Protein disulfide-isomerase (Homo sapiens) (P07237 whole entry, looked up): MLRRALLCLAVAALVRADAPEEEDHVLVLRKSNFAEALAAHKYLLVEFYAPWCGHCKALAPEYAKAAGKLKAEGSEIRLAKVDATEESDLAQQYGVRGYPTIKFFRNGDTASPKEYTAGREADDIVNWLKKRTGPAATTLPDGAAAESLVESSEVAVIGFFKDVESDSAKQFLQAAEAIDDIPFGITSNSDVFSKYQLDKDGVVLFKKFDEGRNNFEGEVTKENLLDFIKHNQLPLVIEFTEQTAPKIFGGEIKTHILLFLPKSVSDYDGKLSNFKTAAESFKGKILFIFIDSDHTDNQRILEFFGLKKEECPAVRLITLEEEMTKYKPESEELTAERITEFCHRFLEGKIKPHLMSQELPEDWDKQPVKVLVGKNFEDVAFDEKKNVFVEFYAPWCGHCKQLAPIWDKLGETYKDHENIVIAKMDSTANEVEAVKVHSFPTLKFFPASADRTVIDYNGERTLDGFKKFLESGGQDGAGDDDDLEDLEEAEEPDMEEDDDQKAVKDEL

The assay concerns the target Protein disulfide-isomerase (Homo sapiens) (UniProt P07237). Put plainly: PDI inhibitors, insulin aggregation turbidity, dose response, biochemical, absorbance, cherry-picked samples (AID 602350).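 Note: 0% = neutral controls and -100% = rutin hydrate positive control wells.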 The note with it: recombinant PDI insulin aggregation, absorbance 650 nm, 90 min; series mostly up to 19.5 µM.
For the compound `COCC(=O)N(C)C1(c2nnnn2CCOC(=O)Nc2ccc(Cl)cc2)CCCCC1`, the result was inactive. `Cc1ccc(S(=O)(=O)N(C)c2ccc(OC(=O)COc3ccccc3)cc2)cc1`: the result was inactive. In the case of `CC(=O)c1cc(-c2ccccc2)n(CC(=O)Nc2cccc(C)c2)c1C`, the result was inactive. `CCOC(=O)c1ccc(NC(=O)C2(c3ccc(Cl)cc3)CCCC2)cc1`: the outcome was inactive. Turning to `CC1(C(=O)N2CCCCC2)CCN1C(=O)Cc1ccc(-c2ccccc2)cc1` (centres undefined), the result was inactive. With `O=S(=O)(Nc1ccc(C(O)(C(F)(F)F)C(F)(F)F)cc1)c1ccc(Cl)c2nonc12`, the outcome was inactive. Regarding `CCOC(=O)c1c(CN2CCN(Cc3ccccc3)CC2)n(C)c2cc(Br)c(OC)cc12`, the outcome was inactive. On the same count and under the same terms, with `CCOC(=O)c1c(CN2CCOCC2)n(-c2ccccc2)c2cc(Br)c(O)cc12` the entry was “inactive”; with `COc1ccc(/C=C2\Sc3ccc(C(=O)NCCCN4CCCC4)cc3N(C)C2=O)cc1OC`, “inactive”; with `COc1ccc(N(CC(=O)NCCSC2CCCCC2)S(=O)(=O)c2ccccc2)c(OC)c1`, “inactive”. On to `COc1ccc(C2c3ccc(O)cc3Oc3ncn4nc(-c5cccnc5)nc4c32)cc1OC` (centres undefined), for which the outcome was inactive. With `O=C1CCC(=O)N1CCc1c[nH]c2ccccc12`, the result was inactive.

Regarding `COc1ccc(C[C@@H]2OC3(C=CC(=O)C=C3)O[C@H]2Cc2ccc(OC)cc2)cc1`, the activity change, negative = inhibition is -2.56% [at 2.1 µM] (inactive). For `CCOc1ccc2nc(SCC(=O)c3ccc(Cl)s3)sc2c1`, the outcome was inactive.

For the compound `CCCN(CCC)S(=O)(=O)c1ccc(C(=O)Nc2nnc(COC)o2)cc1`, the outcome was inactive.

Take `O=C1C[C@H](c2ccc(O)cc2)Oc2cc(O[C@@H]3O[C@H](CO)[C@@H](O)[C@H](O)[C@H]3O)cc(O[C@@H]3O[C@H](CO)[C@@H](O)[C@H](O)[C@H]3O)c21`: the outcome was inactive. Consider `Cn1nnnc1SCC(=O)Nc1cc(C(F)(F)F)ccc1N1CCOCC1`, for which the outcome was inactive. `C[C@]12CC[C@H]3C(=CCc4cc(O)ccc43)[C@@H]1CCC2=O`: the outcome was inactive. Consider `O=C(COC(=O)c1ccccc1NC(=O)c1ccco1)NCCC1=CCCCC1`, for which the outcome was inactive. For the compound `COc1cc2c(cc1OC)C(C)N(CC(=O)Nc1ccc(S(=O)(=O)N3CCCC3)cc1)CC2` (centres undefined), the result was inactive. As for `CC(=O)Oc1ccc(C2OC(=O)c3ccccc3N2C(C)=O)cc1` (centres undefined), the outcome was inactive. Turning to `Cc1ccc2c(=O)n3c(nc2c1)C(Cc1ccc(O)cc1)NC(=O)c1cccnc1-3` (centres undefined), the outcome was inactive. For the compound `Cc1noc(C)c1-c1ccc(C(=O)NCc2ccc(Cl)cc2)c2occc12`, the outcome was inactive. As to `Cc1c(O)ccc2c(CN3CCN(Cc4ccccc4)CC3)cc(=O)oc12`, the outcome was inactive. For `Cc1cc(C)cc(CC(=O)N2CCC2(C)C(=O)NS(=O)(=O)c2ccc(Br)cc2)c1` (centres undefined), the result was inactive. As to `CC(=O)Nc1cccc(NC(=O)CCc2ccccc2)c1`, the result was inactive. On to `Cc1cc(C)cc(OCC(=O)Nc2ccccc2C(=O)N2CCOCC2)c1`, for which the result was inactive. As for `CC(NC(=O)COC(=O)Cc1ccccc1[N+](=O)[O-])c1ccccc1` (centres undefined), the result was inactive. On the same count and under the same terms, with `CCCCN(C(=O)C1=CC=CN2CCS(=O)(=O)N=C12)c1ccccc1` the entry was “inactive”; with `CCCCC(=O)OC1CCC2C3CCc4cc(O)ccc4C3CCC12C` (centres undefined), “inactive”; with `COc1ccc(OCCN2CCC(C(=O)NC(c3ccsc3)c3ccccc3C)CC2)cc1` (centres undefined), “inactive”. With `CC(=O)OC1CCC2C3CCC4=C(CC(F)C(=O)C4)C3CCC12C` (centres undefined), the outcome was inactive. For `Cc1ccc(CN(c2ccc(C(=O)Nc3ccc4c(c3)OCO4)cc2)S(C)(=O)=O)cc1`, the outcome was inactive. As to `CC(=O)NC(Cc1c[nH]c2ccccc12)C(=O)OCC(=O)N1CCN(S(=O)(=O)c2ccc(Cl)cc2)CC1` (centres undefined), the result was inactive. Consider `CC1(C)CC[C@]2(C(=O)O)CC[C@]3(C)C(=CC[C@@H]4[C@@]5(C)CC[C@H](O[C@@H]6O[C@H](C(=O)O)[C@@H](O)[C@H](O[C@@H]7OC[C@H](O)[C@H](O)[C@H]7O)[C@H]6O)C(C)(C)[C@@H]5CC[C@]43C)[C@@H]2C1`, for which the outcome was inactive. Consider `CN(C)C(=O)CSc1n[nH]c(-c2ccco2)n1`, for which the outcome was inactive. For the compound `CC(=O)c1ccc(N2CCN(C(=O)c3ccc4[nH]c(C)c(C)c4c3)CC2)cc1`, the outcome was inactive. In the case of `Cc1ccc(S(=O)(=O)c2ccc(Oc3cccc(C)c3)cc2)cc1`, the result was inactive. On the same count and under the same terms, with `Cc1ccc(N2CC(C(=O)Nc3nc4ccc(S(C)(=O)=O)cc4s3)CC2=O)cc1` (centres undefined) the entry was “inactive”.
